{"source": "PubChem BioAssay (NCATS)", "note": "Inconclusive results are not listed. A number with no mark means an inactive call. Activity calls are given as the source filed them. Calls come from the whole dose curve; as a rule, active = well fitted inhibition curve with a large enough effect; inconclusive = small, poorly fitted or top-dose-only effect; inactive = no such curve, though single readings can be large or run the other way. Where a SMILES comes first, the peptide text is derived from it. % is set by controls: 0 for no effect and ±100 for the full control effect."}
{"assay": "Primary qHTS for small molecule stabilizers of the endoplasmic reticulum resident proteome: Secreted ER Calcium Modulated Protein (SERCaMP) assay (AID 1508630)", "conditions": "SH-SY5Y GLuc-SERCaMP (Gaussia luciferase released on ER calcium loss) secretion, thapsigargin, luminescence; series mostly up to 38.4 µM; activity change, negative = inhibition: at the top concentration", "excerpt": "Assay Provider: Brandon K. Harvey Ph.D.\nNational Institute on Drug Abuse, National Institutes of Health, Baltimore, MD\nEndoplasmic reticulum (ER) dysregulation is associated with human pathologies including neurodegenerative, cardiovascular, muscular, and diabetic conditions. Maintenance of ER calcium is critical for functions of the ER and its depletion can lead to loss of ER resident proteins, in a process termed exodosis. Therapeutic compounds capable of attenuating the redistribution of ER proteins under pathological conditions may slow or stop disease progression. To identify such compounds, we performed a quantitative high-throughput screen (qHTS) using the SERCaMP assay, which monitors secretion of ER resident proteins triggered by calcium depletion.\nSERCaMP was initially developed as a reporter of ER calcium homeostasis using a Gaussia luciferase with a modified signal peptide and carboxy-terminus (GLuc-SERCaMP), modifications that confer secretion of the reporter in response to ER calcium depletion (Henderson et al., 2014). The assay was used to screen 9,501 compounds, including a collection of drugs approved by the FDA (US), EMA (EU), NHI (Japan), and HC (Canada) regulatory agencies (Huang et al., 2011). Since the SERCaMP reporter reflects the exodosis phenomenon (Trychta et al., 2018a), compounds identified in the screen have the potential to prevent exodosis by different mechanisms such as stabilizing ER calcium or augmenting ERS retrieval.\n1. Henderson, M.J., Wires, E.S., Trychta, K.A., Richie, C.T., and Harvey, B.K. (2014). SERCaMP: a carboxy-terminal protein modification that enables monitoring of ER calcium homeostasis. Mol Biol Cell 25, 2828-2839.\n2. Huang, R., Southall, N., Wang, Y., Yasgar, A., Shinn, P., Jadhav, A., Nguyen, D.T., and Austin, C.P. (2011). The NCGC pharmaceutical collection: a comprehensive resource of clinically approved drugs enabling repurposing and chemical genomics. Sci Transl Med 3, 80ps16.\n3. Trychta, K.A., Back, S., Henderson, M.J., and Harvey, B.K. (2018a). KDEL Receptors Are Differentially Regulated to Maintain the ER Proteome under Calcium Deficiency. Cell Rep 25, 1829-1840 e1826.\nSEQUENCE No. (1, 2, 3, etc.); […] (e.g., Cells, Incubation, Reagent, etc.); VALUE and DESCRIPTION.\n1; Reagent; 5 uL; 1000 SH-SY5Y cells per wells\n3; Compound; 23 nL; Control inhibitor / compound library\n5; Reagent; 100 nM; Thapsigargin\n7; Reagent; 1 uL; 0.5x coelenterazine\n8; Detection; Luminescence; ViewLux imaging system\nNOTES (numbers refer to sequence above)\n1; SH-SY5Y human neuroblastoma cells stably expressing GLuc-SERCaMP (SH-SY5Y-GLuc-ASARTDL) cells were seeded in 1,536 well white tissue culture treated plates (Corning, Cat# 7464) in DMEM-high glucose-sodium pyruvate (ThermoFisher Scientific, Cat #10569) supplemented with 10% bovine growth serum (Hyclone), 10 U/ml penicillin (Gibco), 10 ug/ml streptomycin (Gibco), and 20 mM HEPES.\n2; Assay plates were incubated for 5 hour at 37C in a humidified incubator containing 5% CO2.\n3; qHTS libraries (23 nl, final concentrations of 1.53 uM, 7.67 uM, 38.3 uM) or controls (neutral control: DMSO, positive control: dantrolene) were added using a Kalypsis pin-tool Robotic System equipped with 1536 pinheads.\n4; Cells were then incubated for 16 hours at 37C, 5% CO2.\n5; Thapsigargin was added at 100 nM to deplete ER calcium stores.\n6; Cells were incubated for 4 hour (37 °C, 5% CO2)\n7; Gaussia luciferase in the medium was measured by adding 1 ul of 0.5x coelenterazine (final concentration 0.07x) prepared in Gaussia Luciferase Glow Assay Buffer (Pierce), without addition of the Cell Lysis Buffer Reagent.\n8; Luminescence was measured using a ViewLux […] CCD imaging system (Perkin Elmer) equipped with clear filters. […] The same controls were also used for the calculation of the Z' factor, a measure of assay quality control, as previously described (Zhang et al., 1999). […]"}
{"smiles": "Clc1ccc(C2CC3CCC2N3)cn1", "note": "(stereo not given)", "Potency": "inactive"}
{"smiles": "CCCN(CCC)[C@@H]1CCc2c(OC)cccc2[C@@H]1C", "Potency": "inactive"}
{"smiles": "COc1ccc2c(c1)[nH]c1c(C)nccc12", "Potency": "inactive"}
{"smiles": "CN(C(=O)Cc1ccc(Cl)c(Cl)c1)C(CN1CCCC1)c1cccc(N=C=S)c1", "note": "(stereo not given)", "activity change, negative = inhibition": "390%"}
{"smiles": "C[C@](N)(CCP(=O)(O)O)C(=O)O", "activity change, negative = inhibition": "-26.8%"}
{"smiles": "CCN1C[C@]2(COC)CC[C@H](OC)[C@@]34C5C[C@@H]6[C@@H](OC)C[C@@]7(OCO[C@@]7([C@@H](O)C23)[C@@H]14)C5[C@H]6OC", "note": "(stereo not given in full)", "activity change, negative = inhibition": "4.48%"}
{"smiles": "CCN1C[C@]2(COC(=O)c3ccccc3N3C(=O)C[C@H](C)C3=O)CC[C@H](OC)[C@@]34[C@@H]5C[C@H]6[C@H](OC)[C@H]5[C@](O)(C[C@@H]6OC)[C@@](O)([C@@H](OC)[C@@H]23)[C@@H]14", "activity change, negative = inhibition": "17.6%"}
{"smiles": "CC[C@@H](CO)NC(=O)[C@H]1C=C2c3cccc4[nH]cc(c34)C[C@H]2N(C)C1", "activity change, negative = inhibition": "7.67%"}
{"smiles": "CS(=O)(=O)Nc1ccc(Cc2noc(-c3ccc4[nH]cc(CCN)c4c3)n2)cc1", "Potency": "inactive"}
{"smiles": "CC(C)(O)[C@@H]1[C@H]2OC(=O)[C@@H]1[C@]1(O)C[C@H]3O[C@]34C(=O)O[C@H]2[C@@]14C", "note": "(tested in a mixture with another compound)", "activity change, negative = inhibition": "-21.4%"}
{"smiles": "C=CCN1C[C@H](C)N([C@@H](c2ccccc2)c2ccc(C(=O)N(CC)CC)cc2)C[C@H]1C", "activity change, negative = inhibition": "-14.1%"}
{"smiles": "CCCN1C[C@H](C)N([C@H](c2ccc(C(=O)N(CC)CC)cc2)c2cccc(OC)c2)C[C@H]1C", "Potency": "inactive"}
{"smiles": "CCCCC/C=C\\C/C=C\\C/C=C\\C=C\\[C@H](CCCC(=O)O)OO", "activity change, negative = inhibition": "-17.5% [at 0.478 µM]"}
{"smiles": "CC(C)C[C@H](NC(=O)[C@H](Cc1ccccc1)NC(=O)CNC(=O)[C@H](CS)N(C(=O)[C@@H](N)Cc1ccc(O)cc1)C(C)(C)C)C(=O)N([C@H](C(=O)O)[C@H](C)O)C(C)(C)C", "note": "(HELM PEPTIDE1{Y.[CC(C)(C)N([C@@H](CS)C(=O)[*:2])[*:1]].G.F.L.[C[C@H](O)[C@@H](C(=O)O)N(C(C)(C)C)[*:1]]}$$$$V2.0)", "activity change, negative = inhibition": "-10.6% [at 3.88 µM]"}
{"smiles": "CCCCC1(C2CCCC2)Cc2cc(OCCCC(=O)O)c(Cl)c(Cl)c2C1=O", "note": "(stereo not given)", "activity change, negative = inhibition": "81.1%"}
{"smiles": "COc1ccc(CCN)cc1", "activity change, negative = inhibition": "15.4%"}
{"smiles": "C/C=C1/CN2CC[C@]34C(=C(C=O)[C@@H]1C[C@H]23)Nc1c(O)cccc14", "activity change, negative = inhibition": "-16.4%"}
{"smiles": "CN1CCCCC1c1cccnc1", "note": "(stereo not given)", "activity change, negative = inhibition": "-6.28%"}
{"smiles": "Cc1o[nH]c(=O)c1C[C@@H](N)C(=O)O", "activity change, negative = inhibition": "-33.5%"}
{"smiles": "C=C1C([C@@H](O)C[C@H](C)C2O[C@@]3(CCCCO3)CC[C@H]2C)OC2CC[C@@]3(CC[C@@H](/C=C/[C@@H](C)C4CC(C)=C[C@]5(O4)O[C@H](C[C@@](C)(O)C(=O)O)CCC5O)O3)OC2[C@@H]1O", "note": "(stereo not given in full)", "activity change, negative = inhibition": "-21.6% [at 1.51 µM]"}
{"smiles": "C[C@@]1(CO)[C@H](O)CC[C@@]2(C)[C@H]1CC[C@H]1C[C@@H]3C[C@@]12CC[C@]3(O)CO", "activity change, negative = inhibition": "18.2%"}
{"smiles": "CCOC(OCC)P(=O)(O)CCCN", "Potency": "inactive"}
{"smiles": "CC1OC(=O)[C@@H](C(C)C)NC(=O)C(C(C)C)OC(=O)[C@H](C(C)C)NC(=O)C(C)OC(=O)[C@@H](C(C)C)NC(=O)C(C(C)C)OC(=O)[C@H](C(C)C)NC(=O)C(C)OC(=O)[C@@H](C(C)C)NC(=O)C(C(C)C)OC(=O)[C@H](C(C)C)NC1=O", "note": "(stereo not given in full)", "activity change, negative = inhibition": "98%"}
{"smiles": "CSCC[C@H](NC(=O)[C@H](Cc1ccccc1)NC(=O)CNC(=O)CNC(=O)[C@@H](N)Cc1ccc(O)cc1)C(=O)O", "activity change, negative = inhibition": "-26.7% [at 3.88 µM]"}
{"smiles": "C=C(C)[C@H]1CN[C@H](C(=O)O)[C@@H]1CC(=O)O", "activity change, negative = inhibition": "-24.9%"}
{"smiles": "C=CCN1CC[C@@]23c4c5ccc(O)c4O[C@H]2/C(=N\\N=C2/CC[C@@]4(O)[C@H]6Cc7ccc(O)c8c7[C@@]4(CCN6CC=C)[C@@H]2O8)CC[C@]3(O)[C@@H]1C5", "activity change, negative = inhibition": "83.9%"}
{"smiles": "C=C(C)[C@H]1C2C(=O)O[C@H]1[C@H]1OC(=O)[C@@]34O[C@@H]3C[C@]2(O)[C@@]14C", "activity change, negative = inhibition": "-23.4%"}
{"smiles": "O=C(O)CCC(CP(=O)(O)O)C(=O)O", "note": "(stereo not given)", "activity change, negative = inhibition": "-2.63%"}
{"smiles": "NCCc1cccc(O)c1", "Potency": "inactive"}
{"smiles": "COc1ccc2c(c1O)-c1cc(O)cc3c1[C@@H](C2)N(C)CC3", "activity change, negative = inhibition": "-10.5%"}
{"smiles": "c1cncc(C2CCCN2)c1", "note": "(stereo not given)", "activity change, negative = inhibition": "-14.7%"}
{"smiles": "C=C1[C@@H](C)[C@H]2[C@H](Cc3ccccc3)NC(=O)[C@]23[C@H](OC(C)=O)/C=C/[C@](C)(O)C(=O)[C@@H](C)C/C=C/[C@H]3[C@@H]1O", "activity change, negative = inhibition": "64.4%"}
{"smiles": "NC(N)=Nc1ccc2[nH]c3c(c2c1)C[C@]1(O)[C@@H]2Cc4ccc(O)c5c4[C@]1(CCN2CC1CC1)[C@@H]3O5", "activity change, negative = inhibition": "-24%"}
{"smiles": "C/C(=C\\[C@@H](N)C(=O)O)CP(=O)(O)O", "activity change, negative = inhibition": "-5.96%"}
{"smiles": "C[C@@H]1O[C@H](O[C@@H]2C[C@@H](O)[C@]3(CO)[C@H]4[C@H](O)C[C@]5(C)[C@@H](C6=CC(=O)OC6)CC[C@@]5(O)[C@@H]4CC[C@]3(O)C2)[C@@H](O)[C@H](O)[C@H]1O", "activity change, negative = inhibition": "71.3%"}
{"smiles": "CC1OC(=O)C(C(C)C)NC(=O)C(C(C)C)OC(=O)C(C(C)C)NC(=O)C(C)OC(=O)C(C(C)C)NC(=O)C(C(C)C)OC(=O)C(C(C)C)NC(=O)C(C)OC(=O)C(C(C)C)NC(=O)C(C(C)C)OC(=O)C(C(C)C)NC1=O", "note": "(stereo not given)", "activity change, negative = inhibition": "17% [at 21.6 µM]"}
{"smiles": "Cc1nc(N)sc1CCN", "activity change, negative = inhibition": "-20.4%"}
{"smiles": "NC[C@@H](CC(=O)O)c1ccc(Cl)cc1", "activity change, negative = inhibition": "-14.7%"}
{"smiles": "CN1C(=O)CCS(=O)(=O)[C@H]1c1ccc(Cl)cc1", "activity change, negative = inhibition": "-16.1%"}
{"smiles": "C[C@H](N)C(=O)N[C@@H](C)C(=O)N[C@@H](Cc1ccccc1)C(=O)CCl", "note": "(HELM PEPTIDE1{A.A.F.[ClC[*:1]]}$$$$V2.0)", "activity change, negative = inhibition": "-23.5%"}
